# Values joined by “and” are separate entries in the source; they are usually repeats but may differ in a detail not shown here. Identical values can stand only once. Results filed as inconclusive are left out. For some assays here: Measured potencies and affinities stand elsewhere. Active and inactive are the calls of the source.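 The calls were made as follows, unless noted: active = normalized viability below 100% at a tested concentration; inactive = the rest.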
# Assays:
# [1] = P. berghei load reduction in hepatocytes – cell-based, HepG2, luciferase luminescence, HepG2 viability, primary screen (AID 624349; in the data active = parasite load remaining mostly below about 12%, no sharp cut-off; inactive = mostly above about 10%;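 also: 100% = mean of DMSO negative control wells on the same plate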); conditions: P. berghei liver stage in HepG2, luciferase luminescence, concentration not given here; parasite load remaining: stronger effect = lower value; viability: measured here: HepG2 viability without parasites
# [2] = EMT-state selective cytotoxicity in co-culture – imaging, PC-3E GFP, TEM4-18 mCherry, primary screen (AID 1345086;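 active = compounds killing one labelled cell type while sparing the other, by normalised counts and ratio limits, not self-fluorescent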;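 as to all read-outs here: cells exposed to compound for 72 h before imaging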;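 as to red/green cell ratio (normalised): normalised mesenchymal count divided by normalised epithelial count so high means epithelial killing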); conditions: PC-3E GFP / TEM4-18 mCherry co-culture, imaging cell counts, at 1 µM; for red/green cell ratio (normalised): actives lie on both sides, counts scaled to control wells, 1 = unselective
# [3] = viability loss in pontine glioma line – cell-based, SU-DIPG-XVII, MIPE5.0, CellTiter-Glo, qHTS, dose response (AID 1347060; cut-off not given, nearly all actives have AC50 up to about 26 µM;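 as to AC50: cells exposed to compound for 48 hours before viability readout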); conditions: CellTiter-Glo ATP luminescence
# [4] = viability loss in pontine glioma line – cell-based, SU-DIPG-XIII, MIPE4.0, CellTiter-Glo, qHTS, dose response (AID 1347061; cut-off not given, nearly all actives have AC50 up to about 37 µM;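 also: cells exposed to compound for 48 hours before readout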); conditions: CellTiter-Glo ATP luminescence
# [5] = viability loss in pontine glioma line – cell-based, JHH-DIPG-1, MIPE4.0, CellTiter-Glo, qHTS, dose response (AID 1347062; cut-off not given, nearly all actives have AC50 up to about 27 µM); conditions: JHH-DIPG-1 viability, CellTiter-Glo ATP luminescence
# [6] = viability loss in pontine glioma line – cell-based, SU-DIPG-XIII, MIPE5.0, CellTiter-Glo, qHTS, dose response (AID 1347064; cut-off not given, nearly all actives have AC50 up to about 23 µM); conditions: CellTiter-Glo ATP luminescence
# [7] = viability loss in pontine glioma line – cell-based, SU-DIPG-XXV, MIPE5.0, CellTiter-Glo, qHTS, dose response (AID 1347065; cut-off not given, nearly all actives have AC50 up to about 26 µM;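 also: cells exposed to compound for 48 hours before ATP readout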); conditions: CellTiter-Glo ATP luminescence
# [8] = growth inhibition of DIPG cells – cell-based, MIPE4.0 library, CellTiter-Glo luminescence, qHTS (AID 1347066; cut-off not given, nearly all actives have AC50 up to about 30 µM;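 also: cells exposed to compound for 48 hours before readout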); conditions: SU-DIPG-VI viability, CellTiter-Glo ATP luminescence
# [9] = JHH-DIPG-1 glioma cell viability, MIPE5.0 library, CellTiter-Glo luminescence, qHTS (AID 1347067; cut-off not given, nearly all actives have AC50 up to about 26 µM;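 also: cells exposed to compound for 48 hours before readout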); conditions: JHH-DIPG-1 glioma viability, CellTiter-Glo ATP luminescence
# [10] = growth inhibition of DIPG cells – cell-based, MIPE5.0 library, qHTS (AID 1347068; cut-off not given, nearly all actives have IC50 up to about 30 µM); conditions: SU-DIPG-XXV viability
# [11] = viability loss with induced miR-34 in A549 – imaging, A549 dox-inducible miR-34, nuclei and caspase counts, primary screen (AID 1347080;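 active = compounds whose cell count with miR-34 switched on is under 0.7 times the count with it off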); conditions: A549 miR-34 inducible, Hoechst nuclei count, 48 h
# [12] = target: NAD(+) hydrolase SARM1 (Homo sapiens) (UniProt Q6SZW1); assay: blocking NAD cleavage by SARM1 SAM-TIR – cell lysate, NAD-Glo luminescence (AID 1508614;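 active = compound whose remaining NAD level is above about 45 nM, limit read from the data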;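 also: higher remaining NAD means stronger inhibition of SARM1 NADase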); conditions: SAM-TIR HEK293T lysate NADase, at 1 µM, stronger effect = higher value
# [13] = target: Mitogen-activated protein kinase 7 (Homo sapiens) (UniProt Q13164); assay: Gal4-ERK5 driven luciferase induction – cell-based, HTS, primary screen (AID 1508626;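 active = luciferase signal above three times the same-plate solvent-only control wells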;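 also: luciferase driven by Gal4-ERK5 fusion binding five Gal4 sites before minimal TATA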); conditions: HeLa Gal4-ERK5 transactivation, 18 h, at 5 µM, stronger effect = higher value
# [14] = viability loss in pontine glioma line – cell-based, SU-DIPG-IV, MIPE4.0, CellTiter-Glo, qHTS, dose response (AID 1347063; cut-off not given, nearly all actives have AC50 up to about 30 µM;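 also: compound exposure lasted 48 hours before the viability readout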); conditions: CellTiter-Glo ATP luminescence
# [15] = blockers of polyQ-driven CASP3 activation – cell-based (AID 1583); conditions: polyglutamine-induced caspase-3 activation, cell assay; stronger effect = higher value;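 tested at 10 µM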
# [16] = yeast 75Q aggregation reduction – 75Q-TubU reporter (AID 1593); conditions: Yeast 75Q polyglutamine aggregation reporter
# [17] = restoration of touch response, mutant HTT neurons – whole organism, C. elegans mechanosensory neurons, N-terminal huntingtin (AID 1599); conditions: C. elegans polyQ-huntingtin mechanosensory neurons, stronger effect = higher value
# [18] = blockers of cytochrome c efflux from mitochondria – biochemical, purified mitochondria (AID 1603); conditions: stronger effect = lower value;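 also: mouse liver mitochondria challenged with calcium chloride; signal normalized to the plate average as 100%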
# [19] = polyglutamine aggregate formation blockers (AID 1604); conditions: polyglutamine-induced protein aggregation inhibition assay; stronger effect = higher value; tested at 2.5 µM
# [20] = glutamate transport activators, MN-1 cells, MN-1 cell line (AID 1612); conditions: MN-1 motor neuron cells, stronger effect = higher value;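 also: tested at 1 µM final; 0% = mean of DMSO vehicle wells on each plate; positive means more glutamate uptake than control and negative means less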
# [21] = GFP-Q80 aggregate reduction, neuronal-like cells, cell-based, NGF-treated PC12, GFPQ80 (AID 1614); conditions: PC12 NGF-treated GFP-polyQ80 inclusion reduction;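 also: lower means fewer inclusions and 0 means no inclusions at all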
# [22] = 75Q-TubH aggregate inhibition, S. cerevisiae, yeast (AID 1616); conditions: S. cerevisiae 75Q-TubH polyglutamine aggregation suppression; stronger effect = higher value
# [23] = MELAS cybrid and Rieske KO viability enhancers – cell-based, MELAS cybrids, Rieske KO mouse fibroblasts, CellTiter-Glo, primary screen (AID 1508586;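 active = mean z-score across replicates of 1.96 or higher in either the MELAS or the Rieske mutant cell line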;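 also: z relative to plate mean and SD of compound and empty wells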); conditions: low glucose
# [24] = drug combination growth inhibition, ovarian cancer – cell-based, oncology-focused library, rucaparib conditional, profiling panel (AID 1508598); conditions: patient-derived ovarian cancer cells, CellTiter-Glo viability, 144 h, stronger effect = lower value
# [25] = measured here: epithelial PC-3E GFP cell survival
# [26] = measured here: mesenchymal TEM4-18 mCherry cell survival
# [27] = stronger effect = lower value, cell number ratio, induced over uninduced
# [28] = measured here: relative caspase fold change +Dox/-Dox
# [29] = measured here: total cells with miR-34 induction, stronger effect = lower value
# [30] = measured here: total cells without miR-34 induction
# Chain of NAD(+) hydrolase SARM1 (Homo sapiens) (Q6SZW1 whole entry, looked up, the tested form may be a part): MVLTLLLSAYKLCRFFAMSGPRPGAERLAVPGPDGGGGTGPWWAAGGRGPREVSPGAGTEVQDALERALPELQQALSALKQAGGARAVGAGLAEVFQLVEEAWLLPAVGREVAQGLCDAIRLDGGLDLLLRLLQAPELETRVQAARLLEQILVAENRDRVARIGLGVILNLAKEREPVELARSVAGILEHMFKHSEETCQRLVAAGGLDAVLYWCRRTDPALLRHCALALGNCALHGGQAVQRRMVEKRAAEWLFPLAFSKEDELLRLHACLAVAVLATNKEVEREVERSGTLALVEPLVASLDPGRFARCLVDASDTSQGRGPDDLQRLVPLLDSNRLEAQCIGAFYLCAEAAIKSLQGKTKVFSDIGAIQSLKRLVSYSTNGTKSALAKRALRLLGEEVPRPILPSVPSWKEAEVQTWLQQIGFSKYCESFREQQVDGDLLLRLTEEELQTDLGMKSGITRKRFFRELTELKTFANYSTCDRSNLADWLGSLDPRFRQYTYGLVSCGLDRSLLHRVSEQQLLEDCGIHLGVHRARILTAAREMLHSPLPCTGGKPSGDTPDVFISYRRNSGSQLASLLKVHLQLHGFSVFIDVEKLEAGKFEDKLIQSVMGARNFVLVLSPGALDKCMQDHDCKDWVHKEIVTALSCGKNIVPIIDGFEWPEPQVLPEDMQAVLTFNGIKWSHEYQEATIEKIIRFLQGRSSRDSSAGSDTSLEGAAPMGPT
# Chain of Mitogen-activated protein kinase 7 (Homo sapiens) (Q13164 whole entry, looked up, the tested form may be a part): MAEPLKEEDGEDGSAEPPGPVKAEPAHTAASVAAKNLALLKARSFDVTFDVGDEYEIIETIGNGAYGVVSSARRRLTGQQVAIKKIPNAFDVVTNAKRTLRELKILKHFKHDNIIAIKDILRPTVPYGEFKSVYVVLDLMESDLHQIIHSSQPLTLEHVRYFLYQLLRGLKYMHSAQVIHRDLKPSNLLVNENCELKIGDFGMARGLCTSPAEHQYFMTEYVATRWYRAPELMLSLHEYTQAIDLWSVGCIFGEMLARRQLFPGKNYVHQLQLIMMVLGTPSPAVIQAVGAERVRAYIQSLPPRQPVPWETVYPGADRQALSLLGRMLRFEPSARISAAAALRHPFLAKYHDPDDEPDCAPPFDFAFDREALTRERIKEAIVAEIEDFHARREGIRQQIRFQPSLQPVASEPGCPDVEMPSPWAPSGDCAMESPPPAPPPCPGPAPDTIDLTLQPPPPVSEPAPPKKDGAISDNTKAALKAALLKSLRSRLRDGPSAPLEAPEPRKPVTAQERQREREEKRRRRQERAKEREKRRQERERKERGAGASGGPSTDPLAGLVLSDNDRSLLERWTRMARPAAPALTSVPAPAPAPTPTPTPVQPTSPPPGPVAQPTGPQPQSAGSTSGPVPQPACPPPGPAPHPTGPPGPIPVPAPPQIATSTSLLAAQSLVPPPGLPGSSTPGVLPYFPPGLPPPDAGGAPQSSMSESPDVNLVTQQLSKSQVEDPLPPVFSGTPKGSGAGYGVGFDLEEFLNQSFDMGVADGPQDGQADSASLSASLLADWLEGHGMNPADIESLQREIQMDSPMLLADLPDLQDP
structure (smiles),measurement,setting,value
OC[C@@H](O)[C@@H](O)[C@H](O)[C@@H](O)CO,parasite load remaining,[1],34.8% (inactive)
same,viability,[1],97.5%
same,red/green cell ratio (normalised),[2],1.05 (inactive)
same,normalised cell number,[2]; [25],1.02
same,normalised cell number,[2]; [26],1.06
same,outcome,[3],inactive
same,outcome,[4],inactive
same,outcome,[5],inactive
same,outcome,[6],inactive
same,outcome,[7],inactive
same,outcome,[8],inactive
same,outcome,[9],inactive
same,outcome,[10],inactive
same,fold change,[11]; [27],0.939 (inactive)
same,fold change,[11]; [28],3.07
same,cell count,[11]; [29],11500
same,cell count,[11]; [30],12200
same,remaining NAD,[12],10 nM (inactive)
N[C@@H](CC(=O)N1CCn2c(nnc2C(F)(F)F)C1)Cc1cc(F)c(F)cc1F,parasite load remaining,[1],48.9% (inactive)
same,viability,[1],95.5%
same,red/green cell ratio (normalised),[2],1.25 (inactive)
same,normalised cell number,[2]; [25],0.94
same,normalised cell number,[2]; [26],1.18
same,outcome,[4],inactive
same,outcome,[5],inactive
same,outcome,[6],inactive
same,outcome,[7],inactive
same,outcome,[8],inactive
same,outcome,[9],inactive
same,outcome,[10],inactive
same,remaining NAD,[12],10 nM (inactive)
same,luciferase signal,[13],92 AU (inactive)
CC(C)C(C)/C=C/C(C)C1CCC2C3=CC=C4CC(O)CCC4(C)C3CCC21C (stereo not given),red/green cell ratio (normalised),[2],0.85 (inactive)
same,normalised cell number,[2]; [25],1
same,normalised cell number,[2]; [26],0.85
same,outcome,[3],inactive
same,outcome,[5],inactive
same,outcome,[14],inactive
same,outcome,[6],inactive
same,outcome,[7],inactive
same,outcome,[8],inactive
same,outcome,[9],inactive
same,outcome,[10],inactive
COc1ccc(C2Sc3ccccc3N(CCN(C)C)C(=O)C2OC(C)=O)cc1 (stereo not given),inhibition,[15],5.24%
same,score,[16],1.09
same,rescue above control,[17],-7.88
same,cytochrome c release ratio,[18],1.1
same,inhibition of aggregation,[19],45.9%
same,glutamate uptake change,[20],4.81%
same,inclusion score,[21],2
same,aggregation suppression score,[22],0.716
same,parasite load remaining,[1],163% (inactive) and 58.1% (inactive)
same,viability,[1],88.6% and 96.1%
same,red/green cell ratio (normalised),[2],1.25 (inactive)
same,normalised cell number,[2]; [25],0.98
same,normalised cell number,[2]; [26],1.22
same,outcome,[5],inactive
same,outcome,[14],inactive
same,outcome,[8],inactive
same,fold change,[11]; [27],0.937 (inactive) and 0.887 (inactive)
same,fold change,[11]; [28],0.646 and 4.46
same,cell count,[11]; [29],7800 and 11500
same,cell count,[11]; [30],8320 and 13000
same,z-score,"[23]; MELAS cybrid survival, CellTiter-Glo 48 h, stronger effect = higher value",-0.332 (inactive)
same,z-score,"[23]; Rieske KO mouse fibroblast survival, CellTiter-Glo 72 h",-0.2
Nc1nc(F)nc2c1ncn2[C@@H]1O[C@H](COP(=O)(O)O)[C@@H](O)[C@@H]1O,parasite load remaining,[1],22.2% (inactive)
same,viability,[1],105%
same,red/green cell ratio (normalised),[2],1.06 (inactive)
same,normalised cell number,[2]; [25],0.86
same,normalised cell number,[2]; [26],0.92
same,AC50,[3],18.6 µM (active)
same,outcome,[5],inactive
same,outcome,[7],inactive
same,outcome,[8],inactive
same,outcome,[9],inactive
same,outcome,[10],inactive
same,fold change,[11]; [27],1.07 (inactive)
same,fold change,[11]; [28],1.01
same,cell count,[11]; [29],1570
same,cell count,[11]; [30],1470
same,viability,"[24]; at 0.000305 µM, OCI-C5x cells, with rucaparib 10 µM, 100% = cells with rucaparib alone",107% (inactive)
same,viability,"[24]; at 0.000305 µM, OCI-C5x cells, without rucaparib",110% (inactive)
same,viability,"[24]; at 0.000305 µM, OCI-P5x cells, with rucaparib 20 µM, 100% = cells with rucaparib alone",111% (inactive)
same,viability,"[24]; at 0.000305 µM, OCI-P5x cells, without rucaparib",109% (inactive)
same,viability,"[24]; at 0.00122 µM, OCI-C5x cells, with rucaparib 10 µM, 100% = cells with rucaparib alone",107% (inactive)
same,viability,"[24]; at 0.00122 µM, OCI-C5x cells, without rucaparib",109% (inactive)
same,viability,"[24]; at 0.00122 µM, OCI-P5x cells, with rucaparib 20 µM, 100% = cells with rucaparib alone",106% (inactive)
same,viability,"[24]; at 0.00122 µM, OCI-P5x cells, without rucaparib",109% (inactive)
same,viability,"[24]; at 0.00488 µM, OCI-C5x cells, with rucaparib 10 µM, 100% = cells with rucaparib alone",105% (inactive)
same,viability,"[24]; at 0.00488 µM, OCI-C5x cells, without rucaparib",111% (inactive)
same,viability,"[24]; at 0.00488 µM, OCI-P5x cells, with rucaparib 20 µM, 100% = cells with rucaparib alone",107% (inactive)
same,viability,"[24]; at 0.00488 µM, OCI-P5x cells, without rucaparib",110% (inactive)
same,viability,"[24]; at 0.0195 µM, OCI-C5x cells, with rucaparib 10 µM, 100% = cells with rucaparib alone",97% (active)
same,viability,"[24]; at 0.0195 µM, OCI-C5x cells, without rucaparib",111% (inactive)
same,viability,"[24]; at 0.0195 µM, OCI-P5x cells, with rucaparib 20 µM, 100% = cells with rucaparib alone",109% (inactive)

# Source: PubChem BioAssay
